Records with an inconclusive call do not appear. Entries that show only a call come without a potency. Activity calls are given as the source filed them. Calls come from the whole dose curve; as a rule, active = well fitted cell-killing curve with a large enough effect; inconclusive = small, poorly fitted or top-dose-only effect; inactive = flat fitted curve, though single readings scatter. Numbered stars: 1 amine (or outer) side, 2 acyl side, 3 side chain; on linkers, the order of the positions; unused ones are H or OH. Bridge positions count the residues as written; N and C are the ends. Square brackets hold non-standard residues; d marks the D form. Peptide text beside a SMILES is read from it. I, II: the chains in the order shown. Actinocin(9to1) = Cc1c2oc3c(C)ccc(C(=O)[*:1])c3nc-2c(C(=O)[*:2])c(N)c1=O; NMeV = CN[C@H](C(=O)O)C(C)C; Sar = CNCC(=O)O
Potency is the fitted concentration of half-maximal effect.

This assay is described as follows: qHTS of pediatric cancer cell lines to identify multiple opportunities for drug repurposing: Confirmatory screen for BT-12 cells (AID 1347112). Note: nearly all actives have a fitted effect of over 55% in size. To be noted: BT-12 rhabdoid tumor cells, viability; series mostly up to 45.9 µM. The source says:
Drug repurposing or repositioning has been offered as a strategy for drug development in oncology programs. This approach has special potential for childhood cancers and other rare or orphan diseases, where the expected return on new drug development has been a disincentive to pharmaceuticals.
In this project we exploit the poly-pharmacology of drugs to discover new indications via phenotypic screening of a panel of 19 well-characterized cell lines derived from solid tumors seen in children and adolescents. The goal is to identify approved drugs with previously unrecognized anticancer properties that has the potential to reveal new mechanisms and biological processes involved in carcinogenesis or drug resistance. We employed a titration-based paradigm (quantitative high-throughput screening or qHTS), where all compounds were tested at multiple concentrations for their effect on cell viability. Concentration-response curves (CRCs) were derived directly from the primary screen, and both potency and efficacy values were used to identify compounds with robust bioactivity profiles. We screened the NIH Chemical Genomics Center (NCGC) Pharmaceutical Collection (NPC) and Mechanism Interrogation Plate (MIPE) small molecule collections of approved and investigational compounds against these cell lines; and measured metabolically active cells after 48 hours of compound treatment as a proxy for cell viability.
Assay Submitter: Nathalia J. Martinez, National Center for Advancing Translational Sciences, National Institutes of Health, Rockville, MD, USA; email: natalia.martinez@nih.gov
[1] Shen, M et al. Quantitative high-throughput phenotypic screening of pediatric cancer cell lines identifies multiple opportunities for drug repurposing. Oncotarget 2017 Dec 19;9(4):4758-4772. PMID 29435139.
The cells were obtained from University of North Carolina (UNC), Pediatric Preclinical Testing Program (PPT), and Coriell Institute (CI).
qHTS cell viability assay:
Cells were assayed in growth media at a density of 500-1,000 cells/well. Five microliters of cells were dispensed into 1,536-well, white, solid-bottom, TC-treated plates (Greiner Bio One) using a multidrop dispenser and incubated at 37 degrees C, 5% CO2, under a humidified atmosphere for 5 hours. Twenty-three nanoliters of compounds and controls (neutral control DMSO or positive control bortezomib at final concentration of 2.3 µM) were subsequently transferred by Kalypsys pintool. For primary screens, the MIPE collection was tested at 11-point dilutions (final concentrations range from 0.78 nM to 46 µM) and the NPC collection at 8-point dilutions (final concentrations range from 0.59 nM to 46 µM). Compounds tested in follow-up screens were assayed at 11-point dilutions. Cells were incubated for 48 hours, followed by addition of 3 µL of CellTiter-Glo (Promega). After a 15 min incubation at room temperature, samples were analyzed for luminescence intensity using a ViewLux High-throughput CCD imager equipped with clear filters.
As for `COc1cccc2c1C(=O)c1c(O)c3c(c(O)c1C2=O)C[C@@](O)(C(=O)CO)C[C@@H]3O[C@H]1C[C@H](N)[C@H](O)[C@H](C)O1`, the Potency is 4.65 µM (active).

As to `CC(C)(C(=O)c1cccnc1)c1cccnc1`, the Potency result was “inactive”.

As for `CC1(C)O[C@@H]2C[C@H]3[C@@H]4CCC5=CC(=O)CC[C@]5(C)[C@@]4(F)[C@@H](O)C[C@]3(C)[C@]2(C(=O)CCl)O1`, the Potency result was “inactive”.

Regarding `C[C@]12C=CC(=O)C=C1CC[C@@H]1[C@@H]2[C@@H](O)C[C@@]2(C)[C@H]1CC[C@]2(O)C(=O)CO`, the Potency entry is “inactive”.

As for `C[C@H]1C[C@H]2[C@@H]3CCC4=CC(=O)C=C[C@]4(C)[C@@]3(Cl)[C@@H](O)C[C@]2(C)[C@@]1(O)C(=O)CO`, the Potency result is “inactive”.

Turning to `CC(=O)OCC(=O)[C@@]1(O)CC[C@H]2[C@@H]3CCC4=CC(=O)C=C[C@]4(C)[C@H]3[C@@H](O)C[C@@]21C`, the Potency entry is “inactive”.

Consider `CC(=O)Oc1ccc(C(c2ccc(OC(C)=O)cc2)c2ccccn2)cc1`, for which the Potency result was “inactive”.

For the compound `CC(=O)Oc1ccc2c(c1)CC[C@@H]1[C@@H]2CC[C@]2(C)[C@@H](O)CC[C@@H]12`, the Potency entry was “inactive”.

Turning to `CCCC(=O)O[C@]1(C(=O)CO)CC[C@H]2[C@@H]3CCC4=CC(=O)CC[C@]4(C)[C@H]3[C@@H](O)C[C@@]21C`, the Potency result was “inactive”.

Turning to `C[n+]1c2cc(N)ccc2cc2ccc(N)cc21` (tested in a mixture with another compound), the Potency is 0.928 µM (active).

For `CCCCC(CC)CN=C(N)NC(N)=NCCCCCCN=C(N)NC(N)=NCC(CC)CCCC` (centres undefined), the Potency is 5.22 µM (active).

With `C[C@@H]1C[C@H]2[C@@H]3CCC4=CC(=O)C=C[C@]4(C)[C@@]3(F)[C@@H](O)C[C@]2(C)[C@H]1C(=O)CO`, the Potency result is “inactive”.

For the compound `Cc1c2oc3c(C)ccc(C(=O)N[C@@H]4C(=O)N[C@H](C(C)C)C(=O)N5CCC[C@H]5C(=O)N(C)CC(=O)N(C)[C@@H](C(C)C)C(=O)O[C@@H]4C)c3nc-2c(C(=O)N[C@@H]2C(=O)N[C@H](C(C)C)C(=O)N3CCC[C@H]3C(=O)N(C)CC(=O)N(C)[C@@H](C(C)C)C(=O)O[C@@H]2C)c(N)c1=O` (I: T[dV]P[Sar][NMeV] / II: T[dV]P[Sar][NMeV]; ester I:1-I:C, II:1-II:C; linker I:N-II:N via Actinocin(9to1)), the Potency was 0.0208 µM (active).

For `CN(C)C(=S)SC(=S)N(C)C`, the Potency was 4.65 µM (active).

With `CC1(C)O[C@@H]2C[C@H]3[C@@H]4C[C@H](F)C5=CC(=O)CC[C@]5(C)[C@H]4[C@@H](O)C[C@]3(C)[C@]2(C(=O)CO)O1`, the Potency result was “inactive”.

On to `COc1c(C)c2c(c(O)c1C/C=C(\C)CCC(=O)O)C(=O)OC2`, for which the Potency is 4.65 µM (active).

Turning to `C[C@]12C=CC(=O)C=C1[C@@H](F)C[C@@H]1[C@@H]2[C@@H](O)C[C@@]2(C)[C@H]1CC[C@]2(O)C(=O)CO`, the Potency result was “inactive”.

Regarding `OC[C@H]1O[C@@H](n2cnc3c(=S)nc[nH]c32)[C@H](O)[C@@H]1O`, the Potency is 14.7 µM (active).

As to `CC(=O)OCC(=O)[C@@]1(OC(C)=O)[C@@H](C)C[C@H]2[C@@H]3C[C@H](F)C4=CC(=O)C=C[C@]4(C)[C@@]3(F)[C@@H](O)C[C@@]21C`, the Potency result was “inactive”.

`CC(=O)[C@H]1CC[C@H]2[C@@H]3C[C@H](C)C4=CC(=O)CC[C@]4(C)[C@H]3[C@@H](O)C[C@]12C`: the Potency entry was “inactive”.

In the case of `CCOc1ccc2nc3cc(N)ccc3c(N)c2c1`, the Potency was 16.5 µM (active).

For the compound `CCCCCCC[N+](CC)(CC)CCCCc1ccc(Cl)cc1`, the Potency is 8.27 µM (active).

With `NC(CO)(CO)CO`, the Potency result was “inactive”.

Regarding `CCC(C(=O)OCCN(CC)CC)c1ccccc1` (centres undefined), the Potency result is “inactive”.

Take `CC(=O)OCC(=O)[C@@]12OC(C)(C)O[C@@H]1C[C@H]1[C@@H]3C[C@H](F)C4=CC(=O)C=C[C@]4(C)[C@@]3(F)[C@@H](O)C[C@@]12C`: the Potency result was “inactive”.

`COc1cc(C=C2CCC/C(=C\c3ccc(O)c(OC)c3)C2=O)ccc1O`: the Potency was 18.5 µM (active).

As for `NC(=O)CC[C@@H]1NC(=O)[C@H](Cc2ccccc2)NC(=O)[C@H](Cc2ccc(O)cc2)NC(=O)CCSSC[C@@H](C(=O)N2CCC[C@H]2C(=O)N[C@@H](CCCN=C(N)N)C(=O)NCC(N)=O)NC(=O)[C@H](CC(N)=O)NC1=O`, the Potency entry was “inactive”.

With `O=C(CCCN1CCC(O)(c2ccc(Br)cc2)CC1)c1ccc(F)cc1`, the Potency entry is “inactive”.

On to `CN(C)/N=N/c1nc[nH]c1C(N)=O`, for which the Potency result was “inactive”.
